# Data reported in the supplement of paper PMC6522484.
# ± gives the standard deviation of the averaged measurements.
# System: SW480
# Experiment: TCF/Wnt firefly luciferase reporter signal relative to plate median (fraction of plate median); higher = higher Wnt reporter signal
# Conditions: 5 µM; treatment time 24 h; reporter: 7TFP
# Summary of the method: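 Library compounds, at a final 5 µM, stayed on reporter cells for 24 h. The cells were colorectal cancer lines stably transduced with lentiviral TCF/Wnt firefly luciferase reporters, seeded in 384-well plates 24 h before dosing. Firefly luciferase or CellTiterGlo luminescence from parallel plates was normalised to the plate median in webcellHTS2 (additive, no log transformation), and two independent replicates were averaged.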
row,SMILES,TCF/Wnt firefly luciferase reporter signal
1,"C=C1C2CCC3(C)C(c4ccoc4)OC(=O)CC13OC1CC(OC(C)=O)C(C)(C)C(CC(=O)OC)C12C (stereo not drawn) [3beta-ACETOXYDEOXYANGOLENSIC ACID, METHYL ESTER]",0.8955 ± 0.0021
2,CC1(C)C=CC(=O)[C@@]2(C)C1CC(=O)[C@]1(C)C2CC[C@@]2(C)[C@H](c3ccoc3)OC(=O)C3OC321 (stereo not given in full),0.854 ± 0.13
3,N[C@@H](Cc1cc(I)c(Oc2cc(I)c(O)c(I)c2)c(I)c1)C(=O)O,1.17 ± 0.05
4,COc1ccc2ccc(=O)oc2c1,0.915 ± 0.12
5,O=C1c2c(O)cccc2C([C@@H]2O[C@H](CO)[C@@H](O)[C@H](O)[C@H]2O)c2cc(CO)cc(O)c21 (stereo not given in full),1.07 ± 0.05
6,OC[C@@H](O)[C@@H](O[C@@H]1O[C@H](CO)[C@@H](O)[C@H](O)[C@H]1O)[C@H](O)[C@@H](O)CO,1.11 ± 0.014
7,CC(=O)C12OC(C)(c3ccccc3)OC1CC1C3CCC4=CC(=O)CCC4(C)C3CCC12C (stereo not given),0.939 ± 0.067
8,CC1(C)CC[C@]2(C(=O)O)CC[C@]3(C)C(=CC[C@@H]4[C@@]5(C)CC[C@H](O)C(C)(C)[C@@H]5[C@H](O)C[C@]43C)[C@@H]2C1,1.04 ± 0.057
9,CCOC(=O)[C@H](CCc1ccccc1)N[C@@H](C)C(=O)N1[C@H](C(=O)O)C[C@H]2CCCC[C@@H]21,0.974 ± 0.093
10,CC(=O)O[C@H]1CC[C@]2(C)C3=C(CC[C@H]2C1(C)C)[C@]1(C)CC[C@H]([C@H](C)CCC=C(C)C)[C@@]1(C)CC3,0.958 ± 0.1
11,COc1ccc2c(=O)c(-c3cc4c(cc3OC)OCO4)coc2c1,1.14 ± 0.014
12,OCC(S)CS (stereo not given),0.936 ± 0.066
13,COc1ccc([C@@H]2CC(=O)c3c(O)cc(O)cc3O2)cc1O,0.982 ± 0.04
14,O=c1cc(-c2ccccc2)oc2c(O)c(O)ccc12,1.11 ± 0.057
15,CC(=O)S[C@@H]1CC2=CC(=O)CC[C@]2(C)[C@H]2CC[C@@]3(C)[C@@H](CC[C@@]34CCC(=O)O4)[C@H]12,0.955 ± 0.016
16,OCc1c[nH]c2ccccc12,0.992 ± 0.026
17,O=C(O)c1cc2ccccc2[nH]1,1.08 ± 0.021
18,CC1(C)O[C@@H]2C[C@H]3[C@@H]4C[C@H](F)C5=CC(=O)C=C[C@]5(C)[C@H]4[C@@H](O)C[C@]3(C)[C@]2(C(=O)CO)O1,1.03 ± 0.067
19,COC(=O)[C@H]1[C@H]2C[C@H]3c4[nH]c5ccccc5c4CCN3C[C@@H]2CC[C@@H]1O,1.06 ± 0.028
20,CC[n+]1c(-c2ccccc2)c2cc(N)ccc2c2ccc(N)cc21,1.08 ± 0.12

row,SMILES,TCF/Wnt firefly luciferase reporter signal
1,CN(C)CCN(Cc1cccs1)c1ccccn1,1.03 ± 0.028
2,CCc1nc(N)nc(N)c1-c1ccc(Cl)cc1,1.1 ± 0.042
3,CC(=O)Nc1ccc(O)cc1,1.05 ± 0.071
4,COc1ccc(C(=O)CC(=O)c2ccc(C(C)(C)C)cc2)cc1,1.04 ± 0.18
5,COc1cccc(/C=C/C(=O)O)c1C(C)C,1.03 ± 0.17
6,CC[C@H]1OC(=O)C[C@@H](O)[C@H](C)[C@@H](O[C@@H]2O[C@H](C)[C@@H](O)[C@H](N(C)C)[C@H]2O)[C@@H](CCN2C[C@H](C)C[C@H](C)C2)C[C@@H](C)C(=O)/C=C/C(C)=C/[C@@H]1CO[C@@H]1O[C@H](C)[C@@H](O)[C@@H](OC)[C@H]1OC,1.09 ± 0.064
7,CN1[C@@H]2CC[C@H]1C[C@@H](OC(c1ccccc1)c1ccccc1)C2,0.982 ± 0.12
8,CC(=O)C[C@@H]1C[C@H](O)c2c(O)cccc2C1=O [Bhimanone],1.12 ± 0.057
9,O=c1c(-c2ccc(O)cc2)coc2cc(O)cc(O)c12,1.12
10,Cc1c(N(C)C)c(=O)n(-c2ccccc2)n1C,0.821 ± 0.057
11,CC1=CC2C(C(C)C)CCC(C)(O)C2CC1 (stereo not given),0.957 ± 0.025
12,CCN(CC)CCOC(=O)C(Cc1cccc2ccccc12)CC1CCCO1 (stereo not given),1.22 ± 0.37
13,COC(=O)C1=CO[C@@H](O[C@@H]2O[C@H](CO)[C@@H](O)[C@H](O)[C@H]2O)[C@@H]2[C@@H](C)[C@@H](O)C[C@H]12,1.09 ± 0.064
14,CN(C)CCC=C1c2ccccc2COc2ccccc21,1.07 ± 0.014
15,COC(=O)C[C@H]1C(C)(C)[C@@H](OC(C)=O)[C@@H]2CC3C4CC(=O)O[C@@H](c5ccoc5)[C@]4(C)CCC3[C@@]1(C)C2=O (stereo not given in full),1.005 ± 0.0071
16,NS(=O)(=O)c1cc2c(cc1C(F)(F)F)NC(Cc1ccccc1)NS2(=O)=O (stereo not given),0.885 ± 0.064
17,Oc1ccc(Cl)c2cccnc12,1.09 ± 0.042
18,C#C[C@]1(OC(C)=O)CC[C@H]2[C@@H]3CCC4=CC(=O)CC[C@@H]4[C@H]3CC[C@@]21C,0.768 ± 0.023
19,CCCc1ncc(C[n+]2ccccc2C)c(N)n1,0.987 ± 0.011
20,CC1(C)[C@@H](O)CC[C@]2(C)[C@H]3C(=O)C=C4[C@@H]5C[C@@](C)(C(=O)O)CC[C@]5(C)CC[C@@]4(C)[C@]3(C)CC[C@@H]12,1.12 ± 0.13
